Test [1] in a line: small molecules captured by biotinylated probe aFSTL3 – biochemical, small-molecule microarray, fluorescence 635/667, stem cell growth factor project, primary screen (AID 1064).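 Further: measures binding of the biotinylated anti-FSTL3 antibody to printed compounds.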 The note with it: higher = more signal.
Test [2] in a line: binders from COS7 lysate, DM2A8 probe, primary screen, torsin A project, cell lysate, small-molecule microarray, fluorescence 635/667 (AID 1065). The settings on record: higher = more signal, COS7 lysate expressing mutant human TOR1A.
Test [3] is described as follows: small molecules captured by biotinylated probe aFGF2 – biochemical, small-molecule microarray, fluorescence 635/667, stem cell growth factor project, primary screen (AID 1067).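 Further: measures binding of biotinylated aFGF2 protein to printed compounds on slides; z-score merges feature fluorescence and signal-to-noise across triplicate slides.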 The settings on record: higher = more signal.
A short description of test [4]: small molecules captured by biotinylated probe aFGF10 – biochemical, small-molecule microarray, fluorescence 635/667, stem cell growth factor project, primary screen (AID 1071).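 Further: score merges 667 nm spot intensity and signal to noise from triplicate slides.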 The note with it: higher = more signal.
Test [5] has as its target Neurogenic locus notch homolog protein 2 (Homo sapiens) (UniProt Q04721). Kind of test: small molecules binding Notch2 protein – biochemical, small-molecule microarray, 635 nm fluorescence, stem cell growth factors, primary screen (AID 1073). The note with it: higher = more signal.
For test [6], the target named is Pro-neuregulin-1, membrane-bound isoform (Homo sapiens) (UniProt Q02297). Kind of test: small molecules binding neuregulin-1 protein – biochemical, small-molecule microarray, fluorescence 635/667, psychiatric disease protein project, primary screen (AID 1075).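 Further: score combines 667 nm spot fluorescence with signal to noise.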 The note with it: NRG1 binding, 635 nm fluorescence, higher = more signal.
Chain of Pro-neuregulin-1, membrane-bound isoform (Homo sapiens) (Q02297 whole entry, looked up, the tested form may be a part, canonical isoform): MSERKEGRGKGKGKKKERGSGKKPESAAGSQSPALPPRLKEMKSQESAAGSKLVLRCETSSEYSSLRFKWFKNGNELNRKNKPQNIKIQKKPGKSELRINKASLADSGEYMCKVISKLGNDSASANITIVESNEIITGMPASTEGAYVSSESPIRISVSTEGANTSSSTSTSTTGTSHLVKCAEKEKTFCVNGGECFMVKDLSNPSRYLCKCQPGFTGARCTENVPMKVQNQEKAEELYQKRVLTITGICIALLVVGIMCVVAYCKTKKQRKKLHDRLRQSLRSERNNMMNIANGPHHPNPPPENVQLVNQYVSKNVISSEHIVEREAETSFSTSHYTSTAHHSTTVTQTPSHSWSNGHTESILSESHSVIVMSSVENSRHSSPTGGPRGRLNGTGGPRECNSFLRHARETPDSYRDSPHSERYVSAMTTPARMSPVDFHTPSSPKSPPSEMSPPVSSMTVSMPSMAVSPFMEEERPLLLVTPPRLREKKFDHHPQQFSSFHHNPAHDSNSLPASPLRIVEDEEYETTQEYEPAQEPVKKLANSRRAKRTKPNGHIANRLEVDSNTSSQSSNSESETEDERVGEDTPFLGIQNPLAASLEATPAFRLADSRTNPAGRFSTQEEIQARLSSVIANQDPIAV
Test [7] concerns Neuregulin-1 EGF-like domain. Kind of test: small molecules binding NRG1 EGF domain – biochemical, small-molecule microarray, 635 nm fluorescence, primary screen (AID 1081).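 Further: binding of the protein to compounds printed on small-molecule microarray slides.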 The settings on record: higher = more signal.
A short description of test [8]: FRG1 expression reporter modulators in myotubes – cell-based, C2C12 myotubes, firefly/Renilla luciferase, luminescence, FRG1 inhibition for FSHD, primary screen (AID 1084). The note with it: FRG1 promoter luciferase, higher = more signal, called active from +8 up or from −8 down.
Test [9] in a line: small molecules captured by biotinylated probe aFST – biochemical, small-molecule microarray, fluorescence 635/667, stem cell growth factor project, primary screen (AID 1086).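 Further: score merges 667 nm fluorescence with signal-to-noise of each printed compound spot.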 The note with it: higher = more signal.
Test [10] in a line: binders of probe aHhip on microarray, primary screen, stem cell growth factor project, biochemical, small-molecule microarray, fluorescence 635/667 (AID 1087).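 Further: score merges spot fluorescence at 667nm with spot signal to noise ratio.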 The settings on record: higher = more signal.
The subject of test [11] is PRMT1 (protein arginine N-methyltransferase 1). Kind of test: small molecules binding arginine methyltransferase PRMT1 – biochemical, small-molecule microarray, 635 nm fluorescence, primary screen (AID 1088).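 Further: binding of Prmt1 protein to compounds spotted on small-molecule microarray slides.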 The note with it: higher = more signal.
A short description of test [12]: growth effects on S. cerevisiae YJM789 – YJM789 clinical isolate, OD600, 24 h, basal, primary screen (AID 1089).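 Further: growth of clinical yeast isolate S. cerevisiae YJM 789 seeded 1000 cells per well; test concentration not given here.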 The settings on record: higher = more signal, called active from +8 up or from −8 down.
Test [13] is described as follows: S. pombe growth modifiers, basal conditions – strain 972, OD600, 24 h, no modulator, primary screen (AID 1090).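 Further: basal condition with compound alone and no growth modifier present; test concentration not given here.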 The settings on record: S. pombe 972 growth, higher = more signal, called active from +8 up or from −8 down.
Test [14] can be described thus: budding yeast growth modifiers under rapamycin – strain BY4716, OD600, 96 h, primary screen (AID 1091). Further: test concentration not given here. The settings on record: S. cerevisiae BY4716 + rapamycin, higher = more signal, called active from +8 up or from −8 down.
Test [15] addresses Torsin-1A-interacting protein 2 (Homo sapiens) (UniProt Q8NFQ8). Kind of test: small molecules binding lysate-expressed LULL1 – cell lysate, human LULL1 lysate, 635/667 nm fluorescence, primary screen (AID 1092).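 Further: probe is lysate of COS7 cells overexpressing human LULL1; score merges per-feature 667 nm fluorescence with signal-to-noise.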 The note with it: small-molecule microarray, hLULL1 lysate binding, 635 nm fluorescence; higher = more signal.
The nature of test [16]: optical density change of DRC41 E. coli – strain DRC41, OD650, 24 h, E. coli filamentation project, primary screen (AID 1093).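 Further: MC1000 strain lacking acrAB efflux and sulA so SOS filamentation is blocked; test concentration not given here.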 The settings on record: E. coli DRC41 growth, higher = more signal, called active from +8 up or from −8 down.
Test [17] is described as follows: probe aLefty2 binding to arrayed compounds – biochemical, biotinylated probe, 635/667 nm fluorescence, primary screen (AID 1094).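 Further: score merges spot fluorescence near 667 nm with spot signal-to-noise ratio.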 The settings on record: small-molecule microarray, higher = more signal.
Test [18] deals with Noggin (protein binding on small-molecule microarray). Kind of test: small molecules binding Noggin protein – biochemical, 635/667 nm fluorescence, primary screen (AID 1095).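 Further: score merges 667 nm feature fluorescence with signal to noise over triplicate slides.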 The settings on record: 635 nm fluorescence, higher = more signal.
The target in test [19] is Neurogenic locus notch homolog protein 3 (Homo sapiens) (UniProt Q9UM47). Kind of test: small molecules binding NOTCH3 protein – biochemical, 635/667 nm fluorescence, primary screen (AID 1096). The settings on record: small-molecule microarray, 635 nm fluorescence, higher = more signal.
Test [20] in a line: probe aEGFR binding to arrayed compounds – biochemical, biotinylated probe, 635/667 nm fluorescence, primary screen (AID 1097).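 Further: probe is a biotinylated anti-EGFR antibody binding compounds printed on slides; score combines fluorescence near 667 nm and signal to noise of each spot.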 The settings on record: small-molecule microarray, higher = more signal.

This passage reports composite z-score and z-score results from PubChem BioAssay.

Calls of active or inactive are those of the source.

Chain of Neurogenic locus notch homolog protein 2 (Homo sapiens) (Q04721 whole entry, looked up, canonical isoform): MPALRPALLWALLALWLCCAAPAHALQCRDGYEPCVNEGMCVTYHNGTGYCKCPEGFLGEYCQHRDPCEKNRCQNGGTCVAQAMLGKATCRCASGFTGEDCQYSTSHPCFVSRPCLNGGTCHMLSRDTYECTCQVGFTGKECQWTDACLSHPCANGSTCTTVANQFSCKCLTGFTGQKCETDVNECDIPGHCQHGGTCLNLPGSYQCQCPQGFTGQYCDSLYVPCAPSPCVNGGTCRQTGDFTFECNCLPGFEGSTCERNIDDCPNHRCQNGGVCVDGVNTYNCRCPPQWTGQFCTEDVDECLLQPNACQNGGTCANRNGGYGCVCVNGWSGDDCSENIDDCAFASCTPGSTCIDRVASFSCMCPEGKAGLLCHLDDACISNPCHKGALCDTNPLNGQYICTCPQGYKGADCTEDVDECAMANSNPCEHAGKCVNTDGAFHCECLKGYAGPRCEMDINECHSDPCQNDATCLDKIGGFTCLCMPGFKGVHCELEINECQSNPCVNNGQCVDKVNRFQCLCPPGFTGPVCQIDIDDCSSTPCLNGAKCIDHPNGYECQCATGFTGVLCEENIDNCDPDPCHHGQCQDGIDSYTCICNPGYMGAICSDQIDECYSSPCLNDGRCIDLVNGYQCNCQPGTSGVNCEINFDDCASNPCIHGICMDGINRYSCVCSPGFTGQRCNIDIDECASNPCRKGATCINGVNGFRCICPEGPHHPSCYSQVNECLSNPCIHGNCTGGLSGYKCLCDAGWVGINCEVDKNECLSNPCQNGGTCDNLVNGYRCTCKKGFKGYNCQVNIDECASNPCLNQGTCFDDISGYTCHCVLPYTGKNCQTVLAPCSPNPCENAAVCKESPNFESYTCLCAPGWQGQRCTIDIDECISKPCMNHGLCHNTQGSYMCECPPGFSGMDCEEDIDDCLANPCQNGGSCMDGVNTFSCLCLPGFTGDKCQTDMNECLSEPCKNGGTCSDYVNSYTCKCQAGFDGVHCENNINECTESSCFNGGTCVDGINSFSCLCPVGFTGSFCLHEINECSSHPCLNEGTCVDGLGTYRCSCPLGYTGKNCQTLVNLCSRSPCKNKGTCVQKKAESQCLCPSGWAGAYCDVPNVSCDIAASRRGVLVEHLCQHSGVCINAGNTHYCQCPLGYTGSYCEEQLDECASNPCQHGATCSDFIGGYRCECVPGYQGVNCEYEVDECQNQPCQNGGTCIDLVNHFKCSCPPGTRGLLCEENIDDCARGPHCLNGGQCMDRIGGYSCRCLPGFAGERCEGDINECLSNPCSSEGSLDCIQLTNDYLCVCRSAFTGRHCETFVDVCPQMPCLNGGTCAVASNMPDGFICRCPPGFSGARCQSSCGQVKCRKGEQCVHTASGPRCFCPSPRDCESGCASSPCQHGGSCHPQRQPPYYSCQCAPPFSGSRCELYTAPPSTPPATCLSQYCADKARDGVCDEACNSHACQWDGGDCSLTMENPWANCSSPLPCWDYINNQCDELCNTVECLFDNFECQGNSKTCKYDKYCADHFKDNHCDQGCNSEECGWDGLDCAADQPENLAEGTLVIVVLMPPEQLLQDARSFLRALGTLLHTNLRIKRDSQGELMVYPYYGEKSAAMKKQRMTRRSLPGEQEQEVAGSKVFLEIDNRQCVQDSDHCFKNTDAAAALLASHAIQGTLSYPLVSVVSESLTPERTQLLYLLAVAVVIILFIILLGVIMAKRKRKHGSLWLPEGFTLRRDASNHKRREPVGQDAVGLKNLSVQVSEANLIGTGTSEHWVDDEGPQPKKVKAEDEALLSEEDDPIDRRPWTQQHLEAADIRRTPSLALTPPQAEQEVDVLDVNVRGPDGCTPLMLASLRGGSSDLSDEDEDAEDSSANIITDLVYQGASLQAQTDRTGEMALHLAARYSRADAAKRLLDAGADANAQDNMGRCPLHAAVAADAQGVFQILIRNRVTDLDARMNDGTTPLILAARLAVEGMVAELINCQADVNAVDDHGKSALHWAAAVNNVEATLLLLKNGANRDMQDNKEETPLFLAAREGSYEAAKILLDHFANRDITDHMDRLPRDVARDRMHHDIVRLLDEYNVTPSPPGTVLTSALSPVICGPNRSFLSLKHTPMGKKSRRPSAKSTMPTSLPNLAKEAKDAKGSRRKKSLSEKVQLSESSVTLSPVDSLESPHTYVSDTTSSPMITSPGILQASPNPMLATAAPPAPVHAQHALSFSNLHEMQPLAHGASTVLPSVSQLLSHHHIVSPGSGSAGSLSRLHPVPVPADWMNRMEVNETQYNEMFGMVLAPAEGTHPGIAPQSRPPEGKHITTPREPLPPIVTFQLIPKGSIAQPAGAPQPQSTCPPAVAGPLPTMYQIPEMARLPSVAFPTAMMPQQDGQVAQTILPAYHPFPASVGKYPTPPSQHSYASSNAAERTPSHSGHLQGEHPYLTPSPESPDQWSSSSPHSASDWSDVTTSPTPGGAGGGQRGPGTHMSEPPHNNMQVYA
Chain of Torsin-1A-interacting protein 2 (Homo sapiens) (Q8NFQ8 whole entry, looked up): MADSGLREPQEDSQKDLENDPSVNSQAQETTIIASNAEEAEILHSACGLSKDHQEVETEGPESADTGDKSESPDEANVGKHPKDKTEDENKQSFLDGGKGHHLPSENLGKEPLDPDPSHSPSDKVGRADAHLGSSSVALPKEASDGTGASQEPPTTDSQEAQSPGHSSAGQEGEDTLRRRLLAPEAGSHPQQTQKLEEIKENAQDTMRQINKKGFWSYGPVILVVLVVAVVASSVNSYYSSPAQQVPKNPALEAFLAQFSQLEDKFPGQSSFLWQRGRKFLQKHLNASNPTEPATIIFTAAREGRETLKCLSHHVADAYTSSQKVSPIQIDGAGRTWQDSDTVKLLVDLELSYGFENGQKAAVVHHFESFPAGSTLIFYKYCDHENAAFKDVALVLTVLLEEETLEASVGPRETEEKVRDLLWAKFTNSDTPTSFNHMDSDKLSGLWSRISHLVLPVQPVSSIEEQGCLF

Consider `CO[C@H]1COC(=O)[C@@H](C)COC(=O)[C@@H](OCc2ccccc2)C=C[C@@H]1C`, for which the composite z-score in test [1] is -0.133; in test [2], -0.606; in test [3], -0.121; in test [4], 0.206; in test [5] it was -0.663; in [6], -0.297. Further, the composite z-score in test [7] is -0.546; in [9], -0.155; in [10] it was 0.0277; in test [11], 0.0714; in test [15] it was -0.424; in test [17], -0.357. Further, the composite z-score in test [18] is 0.172; in test [19] it was -0.165; in test [20] it was -0.0363. Further, the z-score in test [8] was -0.412 (inactive); in test [12], 1.3 (inactive); in test [13], -0.204 (inactive); in test [14], 1.03 (inactive); in test [16] it was 0.075 (inactive).
As for `Cc1cc2c(c(=O)o1)[C@@H](O)[C@H]1O[C@H]1C2=O`, the composite z-score in test [1] was -0.494; in [2], 0.23; in test [3], -0.0103; in test [4], 0.336; in test [5], 0.378; in [6] it was -0.167. For the same compound, the composite z-score is 0.239 in test [7]; 0.163 in [9]; 0.151 in test [10]; 0.798 in test [11]; 0.0376 in test [15]; -0.358 in [17]. In addition, the composite z-score in test [18] is 0.887; in test [19], 0.482; in test [20] it was -0.12. For the same compound, the z-score is 0.446 (inactive) in test [8]; 0.112 (inactive) in test [12]; -0.0772 (inactive) in [13]; 0.233 (inactive) in test [14]; -1 (inactive) in test [16].
Consider `CCOC(=O)[C@H](CC(C)C)NC(=O)CCC1CC(OC(=O)NCc2ccc3c(c2)OCO3)CC2(CCCC(COC(=O)NCc3cccc(C(F)(F)F)c3)O2)O1` (stereo not given in full), for which the composite z-score was -0.109 in [1]; -0.249 in test [2]; -0.0841 in [3]; 0.371 in test [4]; 0.421 in test [5]; 0.0839 in test [6]. Besides, the composite z-score in test [7] is 0.445; in [9] it was 0.0884; in test [10] it was -0.0994; in test [11], 0.312; in test [15] it was 0.851; in [17], -0.154. For the same compound, the composite z-score in [18] is 0.184; in [19] it was 0.082; in [20], -0.171. The z-score in test [8] was 0.31 (inactive); in test [12], 0.518 (inactive); in [13] it was 0.486 (inactive); in test [14] it was 1.29 (inactive); in test [16], -0.772 (inactive).
As for `C#CCCCON=C1[C@H]2CCn3c(=O)n(-c4ccccc4)c(=O)n3[C@H]2[C@H](O)[C@@H]2O[C@H]12`, the composite z-score in test [1] was -0.306; in test [2] it was 0.0575; in test [3], -0.24; in test [4] it was 0.201; in test [5], 0.47; in [6] it was -0.0335. Moreover, the composite z-score in test [7] is 0.478; in test [9] it was 0.212; in test [10], -0.134; in test [11], 0.192; in [15], 0.463; in [17] it was -0.202. The values for the composite z-score in test [18], in [19] and in test [20] were 0.422, 0.496 and -0.0938, respectively. Moreover, the z-score was -1.91 (inactive) in test [8]; -1.65 (inactive) in test [12]; -0.813 (inactive) in [13]; -0.864 (inactive) in [14]; -0.623 (inactive) in [16].
For `COC(=O)CC=C[C@@H](C)[C@@H](C=NOC[C@H]1O[C@H](c2ccccc2)C=C[C@@H]1Oc1ccc(OC)cc1)NS(=O)(=O)c1ccc(C)cc1`, the composite z-score in test [1] was 0.577; in [2], -0.564; in [3], -0.127; in test [4], -1.06; in test [5], -0.766; in test [6] it was -0.754. For the same compound, the composite z-score in test [7] is -1.29; in [9], -0.0763; in test [10], -0.0645; in [11] it was -1.27; in test [15] it was -0.744; in test [17] it was -0.0785. Moreover, the composite z-score is -0.882 in test [18], -0.939 in [19] and -0.195 in test [20]. Besides, the z-score was -0.461 (inactive) in test [8]; 0.0204 (inactive) in [12]; 0.321 (inactive) in test [13]; -0.382 (inactive) in [14]; -0.513 (inactive) in [16].
